In PubChem BioAssay one finds composite z-score, z-score and composite Z-score data, which are given here for six molecules.

Assay [1] has as its system Human papillomavirus type 1a protein E7 (residues 44-93). In words: small molecules binding HPV E7 44-93 – biochemical, small-molecule microarray, residues 44-93, 635 nm fluorescence, primary screen (AID 1108).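 Further: E7 fragment applied at 1 µg/mL in TBST for 1 h at 4 C; score combines spot fluorescence with its signal to noise ratio.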 The note with it: fluorescence 635 nm, higher = more signal.
The nature of assay [2]: hepatitis C replication reporter changes, two-sided – Huh7 cells, luciferase reporter, HCV replication inhibitor project, primary screen (AID 1109).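 Further: huh7 hepatoma cells harbouring a luciferase neomycin HCV replicon reporter; luciferase luminescence as measure of HCV replicon replication; test concentration not given here.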 The note with it: Huh7 HCV replicon luciferase reporter, 48 h; higher = more signal.
The target in assay [3] is Left-right determination factor 2 (Homo sapiens) (UniProt O00292). In words: small molecules binding LEFTY2 protein – biochemical, small-molecule microarray, 635 nm fluorescence scan, primary screen (AID 1110). The note with it: higher = more signal.
Assay [4] deals with Calmodulin-1 (Homo sapiens) (UniProt P0DP23). In words: small molecules binding calmodulin-1 with EGTA – biochemical, small-molecule microarray, Cy5-labelled CALM1, profiling panel (AID 1111).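 Further: labelled calmodulin applied in Tris saline Tween buffer holding calcium plus EGTA and DTT.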 Particulars: Cy5-CALM1 binding fluorescence, higher = more signal.
Assay [5] shares this target. Nature of the assay: small molecules binding Ca-loaded calmodulin-1 – biochemical, small-molecule microarray, Cy5-labelled CALM1, plus calcium, artefact control for SMM control-protein annotation, profiling panel (AID 1112).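 Further: score merges spot fluorescence with signal to noise from triplicate slides.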 Particulars: Cy5-CALM1 binding fluorescence, higher = more signal.
Assay [6] can be described thus: probe aWnt5a binding to arrayed compounds – biochemical, biotinylated probe, 635/667 nm fluorescence, primary screen (AID 1113).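 Further: score merges 667 nm fluorescence intensity with signal-to-noise per printed feature.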 The note with it: small-molecule microarray, higher = more signal.
Assay [7] in a line: probe aShh binding to arrayed compounds – biochemical, biotinylated probe, 635/667 nm fluorescence, primary screen (AID 1114).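 Further: probe is biotin-labelled aShh protein from a stem cell growth factor screen; measures binding of labelled protein to compounds printed on the slide; score merges feature fluorescence at 667 nm with signal-to-noise.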 The note with it: small-molecule microarray, higher = more signal.
A short description of assay [8]: probe aNog binding to arrayed compounds – biochemical, biotinylated probe, 635/667 nm fluorescence, primary screen (AID 1115).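 Further: probe is biotinylated aNog protein used at 0.15 µg/mL for 1 h at 4 C; z-score combines 667 nm fluorescence of each spot with its signal to noise.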 Particulars: small-molecule microarray, higher = more signal.
For assay [9], the target named is Torsin-1A-interacting protein 1 (Homo sapiens) (UniProt Q5JTV8). In words: compound microarray binding of lysate hLAP1 – cell lysate, small-molecule microarray, COS7 lysate, 635/667 nm fluorescence, primary screen (AID 1116). The note with it: 635 nm fluorescence, higher = more signal.
In assay [10] the target is Alpha-bungarotoxin (Bungarus multicinctus) (UniProt P60615). Nature of the assay: compounds binding labelled alpha-BTX control protein – biochemical, small-molecule microarray, Alexa647 label, 635/667 nm fluorescence, artefact control for SMM control protein annotation, profiling panel (AID 1117). Particulars: alpha-BTX-A647 binding fluorescence, higher = more signal.
Another assay has as its target Albumin (Bos taurus) (UniProt P02769). In words: compounds binding labelled BSA control protein – biochemical, small-molecule microarray, Alexa647 label, 635/667 nm fluorescence, artefact control for SMM control protein annotation, profiling panel (AID 1118).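 Further: score merges 667 nm emission intensity and signal-to-noise per printed compound spot.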 The note with it: BSA-A647 binding, fluorescence 635 nm, higher = more signal.
Assay [11] can be described thus: probe aXIP binding to arrayed compounds – biochemical, NeuroSMM set, 635/667 nm fluorescence, primary screen (AID 1119).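 Further: probe is the protein aXip251-270 applied at 1 µg/mL to compound-printed slides; binding of probe to printed compounds measured as 667 nm fluorescence plus signal to noise.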 The note with it: small-molecule microarray, higher = more signal, called active from +8 up or from −8 down.
Assay [12] in a line: probe aNOTCH3 binding on compound microarray – biochemical, small-molecule microarray, 635/667 nm fluorescence, primary screen (AID 1120).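 Further: probe is a biotin-tagged antibody raised against NOTCH3 rather than NOTCH3 protein; score merges spot fluorescence near 667 nm with spot signal to noise.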 The note with it: higher = more signal.
Assay [13] can be described thus: probe aNOTCH2 binding on compound microarray – biochemical, small-molecule microarray, 635/667 nm fluorescence, primary screen (AID 1121).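 Further: score merges feature fluorescence read at 667 nm with its signal to noise.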 Particulars: higher = more signal.
For assay [14], the target named is Carbonic anhydrase 2 (Homo sapiens) (UniProt P00918). In words: compounds binding carbonic anhydrase 2 – biochemical, small-molecule microarray, Alexa647-labelled CAII, profiling panel (AID 1122). The note with it: CAII-A647 binding fluorescence, higher = more signal.
Assay [15] is described as follows: COS7 lysate on small-molecule microarray, probe aHis, 635 nm (AID 1123).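 Further: z-score combines 667nm fluorescence intensity with signal-to-noise per printed compound spot.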 Particulars: COS7 cell lysate, fluorescence, higher = more signal.
A short description of assay [16]: probe aLAP1 signal on lysate-treated microarray – cell lysate, small-molecule microarray, COS7 lysate, primary screen (AID 1124).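 Further: lysate comes from COS7 cells expressing LAP1 and is applied at 0.3 µg/mL; score merges spot fluorescence near 667 nm with signal-to-noise over triplicate slides.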 Particulars: probe aLAP1, fluorescence, higher = more signal.
Another assay relates to Sam68 (KHDRBS1). Nature of the assay: compounds binding KHDRBS1 protein – biochemical, small-molecule microarray, 635 nm fluorescence, primary screen (AID 1125).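 Further: score merges 667 nm channel intensity with signal to noise over triplicate slides.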 The note with it: higher = more signal.
The test system of assay [17] is Chordin-like protein 2 (CHRDL2). In words: compounds binding chordin-like 2 – biochemical, small-molecule microarray, 635 nm fluorescence, primary screen (AID 1126).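 Further: printed compound slides probed with Chrdl2 protein at 4 µg/mL for 1 h at 4 C; score merges 667 nm emission intensity with signal to noise over three replicate slides.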 The note with it: fluorescence 635 nm, higher = more signal.
The target of assay [18] is Concanavalin-A (Canavalia ensiformis) (UniProt P02866). In words: compounds binding concanavalin A lectin – biochemical, small-molecule microarray, Alexa647 label, 635 nm, artefact control for SMM control protein annotation, primary screen (AID 1127).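 Further: z combines 667 nm emission intensity with signal-to-noise across three replicate slides.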 The note with it: ConA-A647 binding fluorescence, higher = more signal.

The structures appear in SMILES notation. Activity calls are given as the source filed them.

Concanavalin-A (Canavalia ensiformis), sequence (P02866 whole entry, looked up): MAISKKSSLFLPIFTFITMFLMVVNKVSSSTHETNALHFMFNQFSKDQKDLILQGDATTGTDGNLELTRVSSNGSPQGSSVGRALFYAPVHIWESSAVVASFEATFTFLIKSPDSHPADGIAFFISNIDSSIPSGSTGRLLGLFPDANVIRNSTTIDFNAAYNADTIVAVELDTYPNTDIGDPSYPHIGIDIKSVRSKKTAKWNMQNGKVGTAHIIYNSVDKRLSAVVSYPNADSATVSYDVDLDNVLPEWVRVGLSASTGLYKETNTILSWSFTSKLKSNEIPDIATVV
Albumin (Bos taurus), sequence (P02769 whole entry, looked up): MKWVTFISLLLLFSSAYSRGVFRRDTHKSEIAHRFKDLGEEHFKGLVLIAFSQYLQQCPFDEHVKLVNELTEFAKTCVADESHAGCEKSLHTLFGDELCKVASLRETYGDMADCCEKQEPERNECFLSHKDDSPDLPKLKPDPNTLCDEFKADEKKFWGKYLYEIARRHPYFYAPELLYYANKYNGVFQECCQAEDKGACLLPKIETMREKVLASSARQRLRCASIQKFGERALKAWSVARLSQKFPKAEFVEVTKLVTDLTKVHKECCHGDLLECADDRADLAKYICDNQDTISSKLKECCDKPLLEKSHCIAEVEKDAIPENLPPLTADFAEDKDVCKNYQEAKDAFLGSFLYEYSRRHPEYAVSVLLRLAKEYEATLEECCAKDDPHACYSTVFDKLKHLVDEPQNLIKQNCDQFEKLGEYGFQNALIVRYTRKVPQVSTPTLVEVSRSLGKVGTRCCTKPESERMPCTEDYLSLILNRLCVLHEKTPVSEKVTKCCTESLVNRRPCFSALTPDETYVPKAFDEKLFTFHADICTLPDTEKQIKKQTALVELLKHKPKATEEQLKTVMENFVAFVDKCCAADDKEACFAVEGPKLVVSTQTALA
Alpha-bungarotoxin (Bungarus multicinctus), sequence (P60615 whole entry, looked up): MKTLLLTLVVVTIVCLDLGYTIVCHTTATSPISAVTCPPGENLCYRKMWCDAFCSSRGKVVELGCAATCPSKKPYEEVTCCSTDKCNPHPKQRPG
Torsin-1A-interacting protein 1 (Homo sapiens), sequence (Q5JTV8 whole entry, looked up): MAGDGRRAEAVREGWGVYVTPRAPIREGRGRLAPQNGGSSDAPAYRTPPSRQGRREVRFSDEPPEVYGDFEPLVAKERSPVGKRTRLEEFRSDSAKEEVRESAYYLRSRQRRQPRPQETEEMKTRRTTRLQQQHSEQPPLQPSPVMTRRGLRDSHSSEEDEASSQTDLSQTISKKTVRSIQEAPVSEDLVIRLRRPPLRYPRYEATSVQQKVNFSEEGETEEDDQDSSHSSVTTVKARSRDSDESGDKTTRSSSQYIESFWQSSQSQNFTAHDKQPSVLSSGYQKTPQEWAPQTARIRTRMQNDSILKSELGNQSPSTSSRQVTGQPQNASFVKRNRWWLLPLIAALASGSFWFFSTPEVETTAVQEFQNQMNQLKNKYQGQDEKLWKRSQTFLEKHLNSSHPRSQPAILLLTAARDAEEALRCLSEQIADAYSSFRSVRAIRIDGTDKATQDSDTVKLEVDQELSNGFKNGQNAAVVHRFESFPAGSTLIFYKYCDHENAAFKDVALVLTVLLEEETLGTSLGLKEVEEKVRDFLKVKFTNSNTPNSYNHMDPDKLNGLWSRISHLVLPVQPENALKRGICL
Left-right determination factor 2 (Homo sapiens), sequence (O00292 whole entry, looked up): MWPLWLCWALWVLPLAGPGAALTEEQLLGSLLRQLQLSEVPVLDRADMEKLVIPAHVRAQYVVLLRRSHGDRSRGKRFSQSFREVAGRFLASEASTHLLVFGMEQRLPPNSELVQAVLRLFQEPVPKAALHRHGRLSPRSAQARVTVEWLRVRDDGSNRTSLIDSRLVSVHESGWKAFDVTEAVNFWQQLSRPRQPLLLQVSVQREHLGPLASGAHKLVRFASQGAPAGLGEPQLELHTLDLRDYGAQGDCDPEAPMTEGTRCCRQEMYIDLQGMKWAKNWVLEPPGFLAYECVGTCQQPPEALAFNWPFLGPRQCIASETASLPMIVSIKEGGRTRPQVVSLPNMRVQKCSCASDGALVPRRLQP

Take `COc1ccc([Si](C)(C)[C@H]2[C@H](CC(=O)N3Cc4ccccc4C[C@H]3CO)O[C@@]3(C(=O)N(Cc4cccc(N5CCCCC5=O)c4)c4ccccc43)[C@@H]2C)cc1`: the composite z-score in assay [1] was 0.551; in assay [3] it was 0.983; in [4], -0.226; in assay [5], -0.48; in assay [6], -0.043; in [7] it was -0.0553. Further, the composite z-score in assay [8] is -0.0206; in assay [9] it was 0.547; in assay [10], 0.244; with Albumin (Bos taurus) it was 0.26; in assay [12], -0.0044; in assay [13] it was -0.14. Moreover, the composite z-score in assay [14] was 0.498; in assay [15], 0.951; in [16] it was 0.0263; with Sam68 (KHDRBS1), 0.724; in assay [17], 1.19; in [18], 1.05. For the same molecule, the z-score in [2] is -3.77. Also, the composite Z-score in assay [11] was 0.424 (inactive).
With `COCCOC(=O)N1C(=O)[C@@]2(c3ccccc31)[C@H](C(=O)N1CCN(c3ncccn3)CC1)[C@H]1C(=O)O[C@H](c3ccccc3)[C@H](c3ccccc3)N1[C@@H]2c1ccc(OCCO)cc1`, the composite z-score is 1.41 in assay [1]; 0.708 in assay [3]; 0.89 in assay [4]; 0.316 in assay [5]; -0.0944 in assay [6]; 0.0639 in assay [7]. For the same molecule, the composite z-score in [8] was 0.612; in assay [9], 1.03; in assay [10], 1.11; in the assay with Albumin (Bos taurus), 0.329; in assay [12] it was 0.32; in [13] it was -0.0029. Also, the composite z-score was 0.512 in assay [14]; 1.36 in assay [15]; 0.341 in assay [16]; 1.12 in the assay on Sam68 (KHDRBS1); 0.292 in assay [17]; 1.13 in [18]. For the same molecule, the z-score in [2] was -1.42. Further, the composite Z-score in assay [11] is 2.41 (inactive).
As for `O=C1NC(=O)C2C1C=CC(C(O)c1ccc(Br)cc1)N2Nc1ccccn1` (stereo not given), the composite z-score was -0.444 in [1]; 0.727 in [3]; -0.156 in assay [4]; -0.435 in [5]; 0.149 in [6]; 0.254 in [7]. Besides, the composite z-score in assay [8] turned out to be 0.356; in assay [9], 0.531; in assay [10] it was 0.22; with Albumin (Bos taurus), 0.849; in assay [12], 0.327; in assay [13] it was 0.176. In addition, the composite z-score in assay [14] is 0.822; in [15], 0.991; in assay [16], 0.74; with Sam68 (KHDRBS1), 0.0126; in assay [17] it was 0.913; in [18], 0.48. Also, the z-score in [2] was 0.233. For the same molecule, the composite Z-score in [11] was -0.838 (inactive).
Take `Cc1ccc(F)cc1S(=O)(=O)N[C@@H]1CCN(Cc2ccc(Oc3ccccc3)cc2)C1`: the composite z-score in assay [1] was -1.39; in assay [3], 0.74; in assay [4] it was -1.08; in assay [5], -0.466; in [6], -0.147; in assay [7], -0.195. Besides, the composite z-score in assay [8] was -0.388; in assay [9] it was -0.104; in assay [10], 0.471; with Albumin (Bos taurus), -0.274; in assay [12], 0.154; in assay [13], -0.165. For the same molecule, the composite z-score was 0.304 in [14]; -0.13 in assay [15]; -0.305 in [16]; -0.68 in the assay on Sam68 (KHDRBS1); 0.861 in [17]; -0.905 in [18]. Also, the z-score in assay [2] is -3.67. For the same molecule, the composite Z-score in [11] is -0.608 (inactive).
In the case of `O=C1OCCC=C[C@H]2OC34C=CCN(c5ccc(Cl)cc5)C(=O)[C@H]3N(CCCCCO)C(=O)[C@@H]4C12` (stereo not given in full), the composite z-score is -0.357 in assay [1]; -0.639 in assay [3]; -0.262 in [4]; -0.137 in assay [5]; -0.0512 in assay [6]; -0.0769 in assay [7]. Also, the composite z-score in [8] is 0.496; in [9] it was 0.681; in [10], -0.702; with Albumin (Bos taurus), 0.772; in assay [12], -0.0663; in assay [13], -0.0714. For the same molecule, the composite z-score in assay [14] was 0.873; in assay [15] it was 0.848; in assay [16] it was 0.281; with Sam68 (KHDRBS1), 0.25; in assay [17], -0.27; in [18], -1.21. The molecule also registered a z-score in [2] of 0.312. In addition, the composite Z-score in assay [11] is 0.728 (inactive).
With `CCCCC(=C=CC[C@@H](O)c1ccc(OCCO)cc1)C[C@@H](O)COCc1ccccc1`, the composite z-score in [1] was -0.548; in assay [3], 0.141; in assay [4], -0.686; in assay [5] it was -0.244; in assay [6] it was 0.0044; in [7], 0.0796. Besides, the composite z-score in [8] was -0.213; in assay [9] it was 1.89; in [10], -0.324; with Albumin (Bos taurus), -0.28; in [12] it was -0.182; in assay [13] it was -0.145. Moreover, the composite z-score is 0.868 in assay [14]; 0.173 in assay [15]; -0.268 in assay [16]; 0.61 in the assay with Sam68 (KHDRBS1); 0.0396 in assay [17]; -0.382 in assay [18]. For the same molecule, the z-score in assay [2] was -1.45. The composite Z-score in assay [11] was -0.114 (inactive).
